Pf Dd2 inh: inhibitors of Plasmodium falciparum Dd2 growth; Potency, µM (top dose mostly 28.9 µM), for inactives: at the top dose activity, negative = inhibition, most hits filed as inhibitors; P. falciparum Dd2 growth, SYBR Green, 72 h; 4.3% of 120,000 active; active = well fitted inhibition curve with a large enough effect;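 note: plate controls were DMSO vehicle for no effect and reference drug for full effect; nearly all actives have a fitted effect of over 65% in size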
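Readout: SYBR Green fluorescence, 485 nm excitation, 535 nm emission, after ~16 h lysis at 37C. Before that, Dd2-infected red cells (2.5% hematocrit) grew 72 h with compound, 29 uM top final concentration.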
An asterisk follows results filed as active; i = inactive; [ ] = remark or other dose. Only a selection was taken, and hits are over-represented in it overall. Potency is the fitted concentration of half-maximal effect.

SMILES	Pf Dd2 inh
CCOc1ccc(CC(=O)NCCc2sc3nc(-c4ccc(OC)cc4)nn3c2C)cc1	-27.8%
Cc1[nH]nc(CCC(=O)N2CC[C@H](N3CCOCC3)[C@H](CCC(=O)O)C2)c1C	29.1%
CC(C)CCN1CC[C@@H]2OCC(=O)N(Cc3c[nH]c4ccccc34)[C@H]2CC1	i
CC(C)N1CCN(C2CCOC3(CCN(C(=O)C4CC4)CC3)C2)CC1 (stereo not drawn)	16.2%
Cn1ccnc1C(=O)N1CCCCCNC(=O)[C@H]2C[C@H](C(=O)N3CCc4ccccc4C3)C[C@H]21	-24.5%
COc1ccc(OC(=O)CSc2nnc(-c3ccc(F)cc3)o2)cc1	14.3%
Cc1nn(-c2ccccc2)c(C)c1[C@@H]1C=C[C@@H](NC(=O)c2ccco2)C1	10µM*
O=C1C2CN(Cc3ccncc3Cl)CCC2OCCN1Cc1ccccc1F (stereo not drawn)	i
Cc1ccc(C(=O)N2CCc3nc(C4CC4)nc(-c4ccc(Cl)cc4)c3C2)cc1	-30.0%
O=C(CC(c1cccc2c1OCO2)c1c[nH]c2ccccc12)NCc1ccccc1 (stereo not drawn)	i
CCN1c2cc(C(=O)Nc3cccc(F)c3)ccc2C(=O)N2CCCCC21 (stereo not drawn)	-5.3%
CCNC(=O)CCc1c(C)nn(-c2ccccc2)c1Oc1ccccc1F	i
CC1=C[C@@H](CNC(=O)COCC(=O)O)[C@H](C(C)C)C[C@H]1Cc1nc2ccc(F)cc2[nH]1	9.0%[44.1 µM]
CCn1nccc1C(=O)N1CCCN(C)c2ccccc21	25.5%
CS(=O)(=O)NCCC(=O)N1CC[C@@H]2[C@@H](CCC(=O)N2CCN)C1	-8.1%
COc1cccc(CNC(=O)C(=O)Nc2ccc3nc4n(c(=O)c3c2)CCCCC4)c1	-9.1%
CCc1nnc(SCc2nc(-c3ccc(OC)c(OC)c3)oc2C)c2cc3sc(C)cc3n12	38.9%
Cc1cccc(/C=C/c2onc(C)c2S(=O)(=O)N2CCC(C(=O)N3CCC(C)CC3)CC2)c1	56.7%
CC[C@H]1CN(C(=O)Nc2cccc(C(F)(F)F)c2)CC[C@H]1CC(=O)N(CC)C(=O)NCCCN(C)C	i
Cc1nn(-c2ccccn2)c(C)c1[C@@H]1C=C[C@@H](NC(=O)CCC(=O)O)C1	i
CNC(=O)[C@H]1C[C@H](Oc2ccccc2)CN1C(=O)CCc1nc2ccccc2s1	8.6%
Cc1nc(C2CCCN(C(=O)Cc3ccncc3)C2)cc(N2CCOCC2)n1 (stereo not drawn)	0.5%
COc1cccc(CC(=O)N2CCCC(CN3CCCC3)CC2)c1 (stereo not drawn)	1µM*
COc1cccc(S(=O)(=O)N2CCCCCCNC(=O)[C@@H]3CCCC[C@@H]32)c1	-24.9%
Cc1cc(C)c(NC(=O)Nc2csc3c2CCCC3)c(C)c1	86.3%[5.79 µM]
SMILES	Pf Dd2 inh
CO[C@H]1C(=O)N(C2CCN(C(=O)CCc3c[nH]c4ccccc34)CC2)[C@H]1c1ccncc1	-0.3%
Cc1noc(CN2CCc3nc(-c4ccc(F)cc4F)[nH]c3C2)n1	-6.9%
O=C(O)Cn1nc(COc2ccc(F)cc2)nc1CN1CCCCCC1=O	-0.5%
Cc1ccc(NC(=O)N2CCN(c3nnnn3-c3cccc(C(C)C)c3)CC2)cc1F	11.2µM*
COc1ccc(N2CCN(C(=O)c3oc4ccccc4c3NC(=O)c3ccccc3OC)CC2)cc1	-11.1%
CC1=C(C(=O)Nc2ccc(C)cc2C)C(c2ccc([N+](=O)[O-])cc2)n2ncc(C(=O)Nc3ccc(F)cc3)c2N1 (stereo not drawn)	1µM*
CCc1ccc(Nc2sc(C(=O)c3ccc(F)cc3)c(N)c2S(=O)(=O)c2ccccc2)cc1	8.91µM*
COc1cccc(C2c3c(oc4ccc(C)cc4c3=O)C(=O)N2CCCN2CCOCC2)c1OC (stereo not drawn)	22.1%
COc1ccc(C(=O)NCCn2cc(SCC(=O)Nc3ccc4c(c3)OCCO4)c3ccccc32)cc1OC	i
Cc1cnn(C2(C(=O)O)CCN(C(=O)c3cnn4cccnc34)CC2)c1	-10.7%
CC(C)CCN1CCC(N2CCN(S(=O)(=O)c3ccc4c(c3)CCC4)CC2)C1=O (stereo not drawn)	7.08µM*
CCNC(=O)c1cccc2c1CCN2C(=O)Nc1ccc(C)cc1	i
Cc1ccccc1OCC(O)Cn1c(=N)n(CCN2CCCCC2)c2ccccc21 (stereo not drawn)	2.82µM*
Cc1ccc(NC(=O)N2CCN3CCCCC3C2)cc1F (stereo not drawn)	-13.7%
O=C(c1nccc2ccccc12)N1CCC2(CC1)NCCc1c2[nH]c2ccccc12	3.98µM*
CCc1ccc(C(=O)NC2CCN(c3cc(-c4cccs4)[nH]n3)C2)cc1 (stereo not drawn)	i
Nc1c(C(=O)c2ccc(F)cc2)sc(Nc2ccccc2F)c1S(=O)(=O)c1ccc(Br)cc1	11.2µM*
COc1ccc(-c2cc(N3CCCC(NC(=O)c4cc(C)cc(C)c4)C3)n[nH]2)cc1 (stereo not drawn)	8.91µM*
N#CC1CCN(C(=O)c2nc(-c3ccccc3)c3ccccn23)CC1	i
O=C(NCCc1cnc[nH]1)c1ccc2nc(-c3ccc(F)cc3)cn2c1	10µM*
CN1[C@@H](CCC(=O)N2CCc3ccccc32)CNC(=O)[C@@H]2[C@H]1CCN2CC(C)(C)C	i
COc1cccc(CN2C(=O)c3ccccc3Sc3ccc(C(=O)NCCc4ccc(Cl)cc4)cc32)c1	11.2µM*
CCOC(=O)c1[nH]c2c(c1Cc1ccccc1)C(=O)CC(c1ccc(OC)cc1)C2 (stereo not drawn)	11.2µM*
Cc1nccn1-c1ccccc1Cn1cc(-c2cncnc2)nn1	-18.9%
O=C(Nc1ccc(O)c(-c2nc3ccccc3o2)c1)c1cccs1	35.9%
SMILES	Pf Dd2 inh
Cc1cccc(NC(=O)Cn2nnc(C(=O)NCc3ccco3)c2N)c1	24.7%
Cc1noc(C)c1Cn1cc2c3c(cccc31)[C@H](CC(C)C)N[C@H](C(=O)O)C2	i
O=C(O)C1=NOC2CN([S+](=O)([O-])c3cccs3)CC12 (stereo not drawn)	31.1%
CC(Cc1cnccn1)NC(=O)c1ccc2nc(-c3ccc(F)cc3)cn2c1 (stereo not drawn)	-16.9%
O=C(c1cccnc1)N1CCC(Oc2cccc(F)c2)C1 (stereo not drawn)	-15.7%
O=C1N[C@@H](Cc2c[nH]c3ccccc23)C(=O)N2CCN(C(=O)c3cccnc3)C[C@@H]12	14.4%[44.1 µM]
OCCC1CN(c2nccc(-c3ccccn3)n2)CCN1Cc1ccoc1 (stereo not drawn)	-10.6%
O=C1CC(NS(=O)(=O)N2CCCC2)CN1CCc1ccccc1 (stereo not drawn)	0.1%
CC(C)CS(=O)(=O)N[C@H](C)c1onc(-c2ccc(F)cc2)c1C(=O)O	-11.6%[44.1 µM]
CCOC(=O)Cn1c(=O)n(CC2CCCO2)c2nc(-c3ccccc3Cl)nc(C(N)=O)c21 (stereo not drawn)	6.4%
CCNC(=O)Nc1ccc(OCC(=O)NCc2cccs2)nc1	i
CCc1nc(N2CCc3ccccc3C2)ncc1C(=O)O	14.4%
O=C1CCCN1CCCN1C(=O)[C@@H]2C[C@@H](O)CN2C2(CN(Cc3ccccc3Cl)C2)C1=O	48.6%
O=C1Nc2c(c(=O)[nH]c(=O)n2-c2ccc(F)cc2)C1(NS(=O)(=O)c1ccc(Cl)cc1)C(F)(F)F (stereo not drawn)	36.7%
O=C(Nc1ccc(C(F)(F)F)cc1)C(Cc1ccccc1)n1cccc1 (stereo not drawn)	14.1µM*
COCCO[C@H]1C(=O)N(C2CCN(C(=O)c3sc(C)nc3C)CC2)[C@H]1c1ccncc1	-7.0%

Bioassay records deposited in PubChem BioAssay by National Center for Advancing Translational Sciences (NCATS).
